Assay [1] can be described thus: Quantitative High-Throughput drug screen in 47 multiple myeloma cell lines against the NCATS MIPE library collection: OPM1_PLB cell viability assay (AID 1918989). Also: nearly all actives have a fitted effect of over 40% in size. Also: potency is read from the fitted curve at half-maximal effect. The method, boiled down: (§1)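 Inhibition of viability over 48 h was scored by ATP content (CellTiter-Glo) in 500-cell wells. Zero and full viability were defined by media-only and DMSO-only wells.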
The nature of assay [2]: Quantitative High-Throughput drug screen in 47 multiple myeloma cell lines against the NCATS MIPE library collection: SKMM1_PLB cell viability assay (AID 1919863). Also: nearly all actives have a fitted effect of over 35% in size. The note with it: SKMM1 myeloma viability, CellTiter-Glo ATP, 48 h; viability: stronger effect = lower value. The method, boiled down: as §1
On the technique in general: Cellular ATP, detected with luciferase, serves as a proxy for viable cell number.

Assay [3] can be described thus: Quantitative High-Throughput drug screen in 47 multiple myeloma cell lines against the NCATS MIPE library collection: XG1_PLB cell viability assay (AID 1919866). Also: nearly all actives have a fitted effect of over 35% in size. Also: potency is read from the fitted curve at half-maximal effect. The method, boiled down:
as §1

A short description of assay [4]: Quantitative High-Throughput drug screen in 47 multiple myeloma cell lines against the NCATS MIPE library collection: PE2_PLB cell viability assay (AID 1919869). Also: nearly all actives have a fitted effect of over 35% in size. Also: potency is read from the fitted curve at half-maximal effect. The method, boiled down:
as §1

Assay [5] is described as follows: Quantitative High-Throughput drug screen in 47 multiple myeloma cell lines against the NCATS MIPE library collection: KMS11_JCRBsus cell viability assay (AID 1919873). Also: nearly all actives have a fitted effect of over 50% in size. The method, boiled down: as §1
A short description of assay [6]: Quantitative High-Throughput drug screen in 47 multiple myeloma cell lines against the NCATS MIPE library collection: KMS28BM_JCRB cell viability assay (AID 1919874). Also: nearly all actives have a fitted effect of over 35% in size. Also: potency is read from the fitted curve at half-maximal effect. The method, boiled down: as §1
Assay [7] in a line: Quantitative High-Throughput drug screen in 47 multiple myeloma cell lines against the NCATS MIPE library collection: U266_ATCC cell viability assay (AID 1919864). Also: nearly all actives have a fitted effect of over 35% in size. Also: potency is read from the fitted curve at half-maximal effect. The method, boiled down: as §1
Assay [8] is described as follows: Quantitative High-Throughput drug screen in 47 multiple myeloma cell lines against the NCATS MIPE library collection: XG6_PLB cell viability assay (AID 1919865). Also: nearly all actives have a fitted effect of over 40% in size. Also: potency is read from the fitted curve at half-maximal effect. The method, boiled down: as §1
Assay [9] in a line: Quantitative High-Throughput drug screen in 47 multiple myeloma cell lines against the NCATS MIPE library collection: UTMC2_PLB cell viability assay (AID 1919868). Also: nearly all actives have a fitted effect of over 55% in size. Also: potency is read from the fitted curve at half-maximal effect. The conditions noted are these: CellTiter-Glo ATP luminescence, 48 h; viability (% of DMSO control): at 45.8 µM (top of the series). The method, boiled down:
as §1

Assay [10] can be described thus: Quantitative High-Throughput drug screen in 47 multiple myeloma cell lines against the NCATS MIPE library collection: RPMI8226_ATCC cell viability assay (AID 1919871). Also: nearly all actives have a fitted effect of over 30% in size. Also: potency is read from the fitted curve at half-maximal effect. The method, boiled down:
as §1

A short description of assay [11]: Quantitative High-Throughput drug screen in 47 multiple myeloma cell lines against the NCATS MIPE library collection: OPM2_DSMZ cell viability assay (AID 1919872). Also: nearly all actives have a fitted effect of over 30% in size. Also: potency is read from the fitted curve at half-maximal effect. The method, boiled down:
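We plated 500 myeloma cells per well, pinned in MIPE 4.0 compounds, and incubated for 48 hours at 37C. ATP was then quantified with CellTiter-Glo, with DMSO and media-only wells defining 100% and 0%.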

Assay [12] can be described thus: Quantitative High-Throughput drug screen in 47 multiple myeloma cell lines against the NCATS MIPE library collection: PCM6_Riken cell viability assay (AID 1919870). Also: nearly all actives have a fitted effect of over 30% in size. Also: potency is read from the fitted curve at half-maximal effect. The method, boiled down:
as §1

Assay [13] can be described thus: Quantitative High-Throughput drug screen in 47 multiple myeloma cell lines against the NCATS MIPE library collection: VP6_DJ cell viability assay (AID 1919867). Also: nearly all actives have a fitted effect of over 40% in size. Also: potency is read from the fitted curve at half-maximal effect. The method, boiled down: as §1

Potency and viability data for 20 molecules are collected here from PubChem BioAssay (NCATS).

Results filed as inconclusive are left out. Unmarked numbers belong to inactive results. Calls of active or inactive are those of the source. Calls follow the shape of the dose curve; as a rule, active = well fitted cell-killing curve with a large enough effect; inconclusive = small, poorly fitted or top-dose-only effect, or effect the other way; inactive = no such curve, though single readings can be large or run the other way.

Take `NC(=O)c1ccc(I)c([N+](=O)[O-])c1`: the Potency in assay [1] is 23.5 µM (active); in assay [3] it was 18.7 µM (active); in [4] it was 20.9 µM (active). In assay [2], the viability – broadly, a read-out of living cells in per cent, often relative to untreated cells – was 102%. Besides, the Potency entry in assay [5] and in assay [6] was “inactive” throughout.

`CC(C)(C)NCC(O)c1ccc(O)c(CO)c1` (stereo not given): the Potency entry in assay [1], in assay [7], in assay [8], in [3], in [9] and in [10] was “inactive” in each case. The Potency result in assay [11] is “inactive”.

Turning to `CC(=O)NC(C)c1ccc(Oc2ccc(OC(C)C)cc2)cc1` (stereo not given), the Potency in assay [1] was 1.48 µM (active); in assay [3], 16.6 µM (active); in [4] it was 16.6 µM (active); in [12], 16.6 µM (active). Also, in [7], the Potency result is “inactive”.

Take `Oc1cccc(-c2nc(N3CCOCC3)c3oc4ncccc4c3n2)c1`: the Potency was 0.0855 µM (active) in assay [1]; 0.054 µM (active) in assay [7]; 0.136 µM (active) in assay [8]; 0.0382 µM (active) in assay [9]; 0.0855 µM (active) in assay [4]; 0.54 µM (active) in [12]. The Potency in [11] was 0.136 µM (active).

On to `Nc1ncnc2nc(-c3ccc(N4CCOCC4)nc3)cc(-c3cccc(Br)c3)c12`, for which the Potency in assay [1] was 20.9 µM (active); in [8], 10.5 µM (active); in assay [3], 16.6 µM (active); in assay [4] it was 18.7 µM (active).

In the case of `NNCCc1ccccc1`, the Potency result in [1], in assay [8], in assay [4], in assay [10] and in [5] was “inactive” in each case. Besides, in assay [7], the Potency is 8.33 µM (active).

With `O=S(=O)(N=Cc1c(O)ccc2ccccc12)c1cccs1`, the Potency in assay [1] was 7.43 µM (active); in assay [8], 0.0935 µM (active); in [3], 20.9 µM (active); in assay [9], 18.7 µM (active). Also, the Potency result in assay [11] was “inactive”.

Consider `O=C(NOC[C@H](O)CO)c1ccc(F)c(F)c1Nc1ccc(I)cc1F`, for which the Potency is 1.48 µM (active) in assay [1]; 16.6 µM (active) in assay [7]; 0.0074 µM (active) in [8]; 0.0296 µM (active) in assay [3]; 0.0372 µM (active) in assay [13]; 0.0662 µM (active) in [4]. Also, the Potency in assay [10] is 0.0296 µM (active). Further, the Potency result in assay [6] was “inactive”.

On to `CCN(c1ccccc1)c1cc(NC)[n+](C)c(C)n1`, for which the Potency entry in assay [1], in assay [3], in assay [13], in assay [9], in assay [4] and in assay [10] was “inactive” in each case. Besides, the Potency result in assay [11] was “inactive”.

Regarding `CNC[C@H](O)c1cccc(O)c1`, the Potency result in assay [1], in assay [3], in assay [4] and in [6] was “inactive” throughout. The figures for the Potency in [13] and in [9] were 1.32 µM (active) and 0.0021 µM (active), respectively.

With `S=C(NCc1ccc2c(c1)OCO2)N1CCN(c2ncnc3c2oc2ccccc23)CC1`, the Potency is 2.41 µM (active) in assay [1]; 12.1 µM (active) in [7]; 2.41 µM (active) in assay [8]; 0.96 µM (active) in assay [3]; 0.96 µM (active) in assay [13]; 6.79 µM (active) in assay [4]. Further, the Potency was 4.81 µM (active) in assay [12] and 1.36 µM (active) in assay [6].

As to `CCCn1c(=O)c2[nH]c(C34CC5CC3C[C@@H](C5)C4)nc2n(CCC)c1=O`, the Potency result in assay [1], in [7], in assay [9], in [4], in assay [11] and in [5] was “inactive” throughout. Further, in assay [6], the Potency result was “inactive”. The Potency in [10] was 8.33 µM (active).

Regarding `Nc1nccc(-c2ccc3noc(-c4ccc(Cl)cc4)c3c2)n1`, the Potency result in [1], in [9], in assay [10], in [11], in assay [5] and in assay [6] was “inactive” each time. The Potency is 2.64 µM (active) in [8] and 3.72 µM (active) in assay [3].

Take `CC(C[N+](C)(C)C)OC(N)=O` (stereo not given): the Potency result in assay [1], in assay [7], in assay [4], in [12], in assay [10] and in [6] was “inactive” throughout.

In the case of `CCCCCCCc1ccc(CCc2cccc(O)c2C(=O)O)cc1`, the Potency in assay [1] is 20.9 µM (active); in [9], 29.6 µM (active); in [4] it was 20.9 µM (active); in [10] it was 16.6 µM (active). Moreover, the Potency result in [7], in assay [11] and in assay [6] was “inactive” each time.

For the molecule `COc1ccc(-c2oc3cc(OC)ccc3c2C(=O)c2ccc(C#N)cc2)cc1`, the Potency entry in assay [1], in assay [4], in [10], in assay [11] and in [5] was “inactive” each time. Also, the Potency in assay [7] was 16.6 µM (active); in [8], 3.32 µM (active); in assay [3], 8.33 µM (active).

For `O=C(Nc1cccnc1)N1CCC(Cc2cccc(Oc3ccc(C(F)(F)F)cn3)c2)CC1`, the Potency is 18.7 µM (active) in assay [1]; 18.7 µM (active) in [7]; 14.8 µM (active) in assay [8]; 10.5 µM (active) in assay [13]; 14.8 µM (active) in [9]; 16.6 µM (active) in assay [4]. Further, the results for the Potency in assay [12] and in assay [6] were 14.8 µM (active) and 8.33 µM (active), respectively.

Regarding `O=C1CCc2cc(OCCCCc3nnnn3C3CCCCC3)ccc2N1`, the Potency result in [1], in [7], in [13], in assay [5] and in assay [6] was “inactive” in each case.

For the molecule `CCc1ccc(CCOc2ccc(CC3SC(=O)NC3=O)cc2)nc1` (stereo not given), the Potency result in [1], in [7], in assay [4], in assay [5] and in assay [6] was “inactive” in each case. In addition, the Potency in [12] was 18.7 µM (active).

For the molecule `CCC(C)N(C)C(=O)c1cc2ccccc2c(-c2ccccc2Cl)n1` (stereo not given), the Potency entry in assay [1] was “inactive”. Also, the Potency in assay [8] is 8.33 µM (active); in [3] it was 5.26 µM (active); in assay [13], 6.62 µM (active); in [12], 16.6 µM (active).
